From PubChem BioAssay (EPA / NIEHS)
More than one record can exist for a structure, and the calls need not agree. Active and inactive are the calls of the source. The calls were made as follows: active = hit-call score of the fitted dose curve at least 0.9, where 1 is the maximum; inactive = score below 0.9.

Each molecule was assayed on E-selectin (Homo sapiens) (UniProt P16581) (assay: BSK_SAg_Eselectin: BioMAP Diversity Plus: SAg Assay for Eselectin Biomarker Activity (AID 2283091)). Settings: primary human HUVEC with PBMC; actives raise or lower the signal.
E-selectin (Homo sapiens), sequence (P16581 whole entry, looked up): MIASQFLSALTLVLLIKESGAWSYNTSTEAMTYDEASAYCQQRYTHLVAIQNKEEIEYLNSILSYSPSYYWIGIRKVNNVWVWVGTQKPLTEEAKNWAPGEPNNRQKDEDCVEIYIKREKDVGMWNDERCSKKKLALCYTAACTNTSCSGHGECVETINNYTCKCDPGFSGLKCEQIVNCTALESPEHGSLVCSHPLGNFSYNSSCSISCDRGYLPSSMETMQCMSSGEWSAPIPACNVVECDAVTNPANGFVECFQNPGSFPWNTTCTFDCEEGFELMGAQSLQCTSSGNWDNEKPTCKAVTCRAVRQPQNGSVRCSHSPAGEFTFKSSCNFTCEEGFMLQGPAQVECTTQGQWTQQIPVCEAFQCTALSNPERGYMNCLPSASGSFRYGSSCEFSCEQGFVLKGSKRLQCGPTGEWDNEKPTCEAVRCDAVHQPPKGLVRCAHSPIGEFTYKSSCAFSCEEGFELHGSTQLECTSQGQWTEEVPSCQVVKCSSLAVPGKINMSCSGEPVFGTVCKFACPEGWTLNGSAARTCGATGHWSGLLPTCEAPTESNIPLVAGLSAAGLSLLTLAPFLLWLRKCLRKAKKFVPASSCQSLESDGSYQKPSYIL
Experimental: BSK_SAg is a cell-based, multiplexed-readout assay that uses umbilical vein endothelium and peripheral blood mononuclear cells, a human vascular primary cell co-culture, with measurements taken at 24 hours after chemical dosing in a 96-well plate.BSK_SAg_Eselectin is an assay component measured in the BSK_SAg assay. It measures E-selectin antibody related to regulation of gene expression using ELISA technology.Data from the assay component BSK_SAg_Eselectin was analyzed into 1 assay endpoint. This assay endpoint, BSK_SAg_Eselectin, was analyzed with bidirectional fitting relative to DMSO as the negative control and baseline of activity. Using a type of binding reporter, gain or loss-of-signal activity can be used to understand changes in the signaling as they relate to the gene SELE. Furthermore, this assay endpoint can be referred to as a primary readout, because this assay has produced multiple assay endpoints where this one serves a signaling function. To generalize the intended target to other relatable targets, this assay endpoint is annotated to the cell adhesion molecules intended target family, where the subfamily is selectins.
The levels of cell surface (or secreted, indicated by the prefix "s") biomarker endpoints were measured by ELISA. Overt cytotoxicity to cells in confluent adherent cultures (all systems other than the BT system) was assessed by measuring total protein levels using sulforhodamine B (SRB) staining in parallel cultures at the time of biomarker measurements, indicated as SRB endpoints. For proliferation assays for adherent cell types, individual cell types are cultured at sub-confluence and relative cell numbers quantified by SRB staining at time points optimized for each system (48 h: 3C and CASM3C systems; 72 h: BT and HDF3CGF systems; 96 h: SAg system). SRB was performed by staining cells with 0.1% SRB after fixation with 10% TCA and reading wells at 560 nm.Viability and proliferation of PBMC (T cells) was quantified by Alamar Blue reduction for the SAg and BT systems. For PBMC viability (referred to as PBMC Cytotoxicity within the assay endpoint names), cells were plated (75,000/well in a 96-well plate) and then chemical samples added for 1 h before addition of activators, SEB and TSST-1 (20 ng/mL final concentration each). Cells were incubated for 90 h. Then, Alamar Blue (20 uL/well) (Invitrogen, Cat DAL1100) was added for 6 h, and the plates were read with a fluorescence microplate reader at 546/580 nm (excitation/emission). For PBMC proliferation, cells were plated and activated as above but incubated for only 16 h prior to addition of Alamar Blue. Plates were read after 6 h.

Structure (SMILES)	outcome	AC50
c1ccc2cc(Nc3ccc(Nc4ccc5ccccc5c4)cc3)ccc2c1	inactive	–
CC1(C)C2=CCCC(C)(C)[C@]23CC[C@H]1C3	inactive	–
C=C(C)C(=O)OCC(CC)(COC(=O)C(=C)C)COC(=O)C(=C)C	–	19.7 µM (active)
C[C@@H]1CCN(C(=O)[C@H](CCCN=C(N)N)NS(=O)(=O)c2cccc3c2NC[C@H](C)C3)[C@@H](C(=O)O)C1	inactive	–
CCCCOC(=O)CCCCCCCC(=O)OCCCC	inactive	–
CS(=O)(=O)c1ccc(C2=C(c3ccccc3)C(=O)OC2)cc1	inactive	–
Oc1c(Cl)cc(Cl)c(Cl)c1Cc1c(O)c(Cl)cc(Cl)c1Cl	–	3.17 µM (active)
CC(=O)c1c(C)c([N+](=O)[O-])c(C(C)(C)C)c([N+](=O)[O-])c1C	inactive	–
CN(c1nccc(=O)[nH]1)C1CCN(c2nc3ccccc3n2Cc2ccc(F)cc2)CC1	inactive	–
CC(C)(C)CC(C)(C)c1ccc(OCCOCC[N+](C)(C)Cc2ccccc2)cc1	–	3.59 µM (active)
Clc1cc(Cl)c(-c2c(Cl)c(Cl)cc(Cl)c2Cl)cc1Cl	–	14.9 µM (active)
CSCCC=O	inactive	–
O=CN1CCOCC1	inactive	–
CN(C)C(=O)Nc1ccc(Oc2ccc(Cl)cc2)cc1	inactive	–
CC(C)(N=C=O)c1cccc(C(C)(C)N=C=O)c1	inactive	–
CCCCCCC(CO)CCCC (stereo not given)	inactive	–
c1ccc(CCc2ccccc2)cc1	–	31.7 µM (active)
Cc1cc(CCC(=O)OCCOCCOCCOC(=O)CCc2cc(C)c(O)c(C(C)(C)C)c2)cc(C(C)(C)C)c1O	inactive	–
O=C1c2ccccc2C(=O)c2c(O)ccc(O)c21	–	1.21 µM (active)
COc1cc(Cl)c(OC)cc1N	inactive	–

Structure (SMILES)	outcome	AC50
O=C1OC2(c3ccccc31)c1ccc(O)c(Br)c1Oc1c2ccc(O)c1Br	–	26 µM (active)
CC(CN=Cc1ccccc1O)N=Cc1ccccc1O (stereo not given)	inactive	–
CCN(CC)C(=O)N(CC)CC	inactive	–
IC(I)I	inactive	–
O=C(Nc1ccc2c(O)c(N=Nc3ccc(N=Nc4ccc(S(=O)(=O)O)cc4)cc3)c(S(=O)(=O)O)cc2c1)c1ccccc1	inactive	–
CCCCN(CCCC)C(=O)N(CCCC)CCCC	–	9.94 µM (active)
COc1ccc(OC)c(N=Nc2c(O)ccc3ccccc23)c1	inactive	–
C=C(C)C(=O)OCCOCCOCCOC(=O)C(=C)C	inactive	–
CC(=O)Nc1ccc(C(=O)CCl)cc1	–	5.34 µM (active)
CC1(C)CCC[C@]2(C)[C@H]3CCO[C@]3(C)CC[C@@H]12	inactive	26.4 µM (active)
C=C(C)[C@H]1CC=C(C)C(=O)C1	inactive	–
C1=CC2C3C=CC(C3)C2C1 (stereo not given)	inactive	–
CS(=O)(=O)OCCCCOS(C)(=O)=O	inactive	–
CCCCCC(C=O)=Cc1ccccc1	inactive	–
COc1ccc(CCN2CCC(Nc3nc4ccccc4n3Cc3ccc(F)cc3)CC2)cc1	inactive	–
CCCCCCCCCCCCCCCC(=O)OC/C=C(C)/C=C/C=C(C)/C=C/C1=C(C)CCCC1(C)C	inactive	–
CC(C=O)Cc1ccc(C(C)(C)C)cc1 (stereo not given)	inactive	–
C=CC(C)(O)CCC=C(C)C (stereo not given)	inactive	–
CCC(C)c1cc([N+](=O)[O-])cc([N+](=O)[O-])c1OC(=O)OC(C)C (stereo not given)	–	12.2 µM (active)
